Drawing on the supplement of paper PMC10849652, this text covers log2 fold change for 23 targets.

Of roughly 7,900 targets only a part is listed; those with a hit were picked by preference. About 0.6% of all pairs of compound and target were hits. A number with no mark means an inactive call.

Sequence of UniProt Q9H4L7 (Q9H4L7 whole entry, looked up): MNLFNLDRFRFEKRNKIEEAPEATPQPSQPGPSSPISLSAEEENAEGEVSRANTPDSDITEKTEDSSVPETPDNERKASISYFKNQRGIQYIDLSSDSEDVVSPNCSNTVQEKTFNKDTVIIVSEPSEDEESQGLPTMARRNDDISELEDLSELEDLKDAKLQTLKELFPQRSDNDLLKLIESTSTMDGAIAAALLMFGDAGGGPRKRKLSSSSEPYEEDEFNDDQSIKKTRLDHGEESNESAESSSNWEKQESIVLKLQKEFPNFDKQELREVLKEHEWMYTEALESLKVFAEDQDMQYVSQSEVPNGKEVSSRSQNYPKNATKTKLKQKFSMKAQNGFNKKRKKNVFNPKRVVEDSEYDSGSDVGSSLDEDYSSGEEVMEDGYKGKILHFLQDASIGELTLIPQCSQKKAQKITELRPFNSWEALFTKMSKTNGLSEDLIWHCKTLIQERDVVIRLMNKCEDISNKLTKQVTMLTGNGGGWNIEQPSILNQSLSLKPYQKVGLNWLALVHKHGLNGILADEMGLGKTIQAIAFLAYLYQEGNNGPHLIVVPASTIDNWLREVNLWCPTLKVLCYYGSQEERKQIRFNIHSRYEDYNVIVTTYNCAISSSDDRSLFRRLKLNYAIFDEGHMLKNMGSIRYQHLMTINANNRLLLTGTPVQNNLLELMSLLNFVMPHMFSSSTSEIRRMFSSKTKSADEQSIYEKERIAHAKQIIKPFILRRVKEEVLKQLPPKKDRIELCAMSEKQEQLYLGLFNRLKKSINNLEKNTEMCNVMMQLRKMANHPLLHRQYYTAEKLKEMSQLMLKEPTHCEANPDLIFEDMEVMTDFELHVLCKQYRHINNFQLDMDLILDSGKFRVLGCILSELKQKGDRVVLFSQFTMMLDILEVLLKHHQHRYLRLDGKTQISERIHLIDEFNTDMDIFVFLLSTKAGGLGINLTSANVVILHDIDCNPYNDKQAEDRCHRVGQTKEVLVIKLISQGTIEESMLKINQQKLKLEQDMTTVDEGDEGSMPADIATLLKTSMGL
Sequence of UniProt P62072 (P62072 whole entry, looked up): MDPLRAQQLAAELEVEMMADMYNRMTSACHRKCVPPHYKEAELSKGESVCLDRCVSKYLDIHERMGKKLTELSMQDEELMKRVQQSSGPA
Sequence of UniProt Q13596 (Q13596 whole entry, looked up): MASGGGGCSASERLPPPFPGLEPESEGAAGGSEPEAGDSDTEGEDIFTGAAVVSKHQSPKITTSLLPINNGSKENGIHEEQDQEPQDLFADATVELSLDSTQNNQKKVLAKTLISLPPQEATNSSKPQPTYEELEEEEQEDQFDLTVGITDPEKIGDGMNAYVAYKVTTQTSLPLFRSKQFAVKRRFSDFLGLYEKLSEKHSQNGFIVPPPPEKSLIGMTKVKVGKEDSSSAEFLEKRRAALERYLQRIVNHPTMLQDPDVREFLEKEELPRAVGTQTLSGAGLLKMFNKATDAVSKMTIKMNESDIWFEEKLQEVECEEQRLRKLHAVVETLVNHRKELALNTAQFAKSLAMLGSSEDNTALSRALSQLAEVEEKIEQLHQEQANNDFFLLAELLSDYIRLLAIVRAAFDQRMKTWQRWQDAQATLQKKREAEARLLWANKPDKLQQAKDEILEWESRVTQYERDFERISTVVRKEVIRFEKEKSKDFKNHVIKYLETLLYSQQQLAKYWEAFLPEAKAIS
Sequence of UniProt Q01085 (Q01085 whole entry, looked up): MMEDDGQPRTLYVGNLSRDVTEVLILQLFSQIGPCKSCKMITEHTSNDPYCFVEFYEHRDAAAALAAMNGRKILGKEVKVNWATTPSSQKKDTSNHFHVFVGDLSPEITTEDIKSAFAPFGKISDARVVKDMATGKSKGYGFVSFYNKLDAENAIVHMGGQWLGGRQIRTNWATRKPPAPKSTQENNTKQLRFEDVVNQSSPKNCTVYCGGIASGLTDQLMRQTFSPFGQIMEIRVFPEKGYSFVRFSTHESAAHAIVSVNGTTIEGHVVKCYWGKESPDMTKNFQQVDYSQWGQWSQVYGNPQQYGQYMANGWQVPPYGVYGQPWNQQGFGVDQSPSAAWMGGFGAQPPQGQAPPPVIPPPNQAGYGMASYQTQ
Sequence of UniProt Q8NBW4 (Q8NBW4 whole entry, looked up): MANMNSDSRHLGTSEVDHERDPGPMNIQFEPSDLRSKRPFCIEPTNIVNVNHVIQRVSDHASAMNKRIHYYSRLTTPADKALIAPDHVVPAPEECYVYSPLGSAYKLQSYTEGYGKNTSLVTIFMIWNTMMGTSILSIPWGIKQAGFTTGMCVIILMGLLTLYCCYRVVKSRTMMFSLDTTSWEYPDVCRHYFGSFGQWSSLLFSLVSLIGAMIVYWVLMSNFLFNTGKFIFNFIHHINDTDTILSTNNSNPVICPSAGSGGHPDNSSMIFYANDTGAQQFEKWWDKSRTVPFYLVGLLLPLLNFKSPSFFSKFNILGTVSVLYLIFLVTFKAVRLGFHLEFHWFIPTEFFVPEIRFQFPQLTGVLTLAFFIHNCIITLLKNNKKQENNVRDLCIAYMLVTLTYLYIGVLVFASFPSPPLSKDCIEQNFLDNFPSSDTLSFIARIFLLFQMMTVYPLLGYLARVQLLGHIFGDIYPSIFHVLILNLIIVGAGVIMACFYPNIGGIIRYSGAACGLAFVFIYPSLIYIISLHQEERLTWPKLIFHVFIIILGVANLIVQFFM
Sequence of UniProt P42229 (P42229 whole entry, looked up): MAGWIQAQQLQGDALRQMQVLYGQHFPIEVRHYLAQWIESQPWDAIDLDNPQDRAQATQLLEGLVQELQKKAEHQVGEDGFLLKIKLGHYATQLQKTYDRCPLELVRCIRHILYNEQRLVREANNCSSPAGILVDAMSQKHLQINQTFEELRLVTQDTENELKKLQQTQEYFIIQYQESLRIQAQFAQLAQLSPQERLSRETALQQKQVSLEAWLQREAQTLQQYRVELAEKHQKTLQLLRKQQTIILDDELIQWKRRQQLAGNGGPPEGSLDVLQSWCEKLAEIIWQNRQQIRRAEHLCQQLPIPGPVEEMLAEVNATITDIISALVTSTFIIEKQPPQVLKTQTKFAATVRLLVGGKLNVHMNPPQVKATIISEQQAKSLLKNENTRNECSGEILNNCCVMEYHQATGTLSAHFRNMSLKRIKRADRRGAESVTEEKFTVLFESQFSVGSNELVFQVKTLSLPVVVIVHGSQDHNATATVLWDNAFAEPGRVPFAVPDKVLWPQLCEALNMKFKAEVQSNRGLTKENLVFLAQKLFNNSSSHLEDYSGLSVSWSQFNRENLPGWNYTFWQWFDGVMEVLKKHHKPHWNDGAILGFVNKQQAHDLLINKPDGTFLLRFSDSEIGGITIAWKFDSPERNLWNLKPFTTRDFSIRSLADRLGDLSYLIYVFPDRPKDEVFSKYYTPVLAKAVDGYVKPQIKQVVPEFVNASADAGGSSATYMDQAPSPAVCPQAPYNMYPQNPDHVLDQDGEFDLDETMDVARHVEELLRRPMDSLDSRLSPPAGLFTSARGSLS
Sequence of UniProt Q8IY18 (Q8IY18 whole entry, looked up): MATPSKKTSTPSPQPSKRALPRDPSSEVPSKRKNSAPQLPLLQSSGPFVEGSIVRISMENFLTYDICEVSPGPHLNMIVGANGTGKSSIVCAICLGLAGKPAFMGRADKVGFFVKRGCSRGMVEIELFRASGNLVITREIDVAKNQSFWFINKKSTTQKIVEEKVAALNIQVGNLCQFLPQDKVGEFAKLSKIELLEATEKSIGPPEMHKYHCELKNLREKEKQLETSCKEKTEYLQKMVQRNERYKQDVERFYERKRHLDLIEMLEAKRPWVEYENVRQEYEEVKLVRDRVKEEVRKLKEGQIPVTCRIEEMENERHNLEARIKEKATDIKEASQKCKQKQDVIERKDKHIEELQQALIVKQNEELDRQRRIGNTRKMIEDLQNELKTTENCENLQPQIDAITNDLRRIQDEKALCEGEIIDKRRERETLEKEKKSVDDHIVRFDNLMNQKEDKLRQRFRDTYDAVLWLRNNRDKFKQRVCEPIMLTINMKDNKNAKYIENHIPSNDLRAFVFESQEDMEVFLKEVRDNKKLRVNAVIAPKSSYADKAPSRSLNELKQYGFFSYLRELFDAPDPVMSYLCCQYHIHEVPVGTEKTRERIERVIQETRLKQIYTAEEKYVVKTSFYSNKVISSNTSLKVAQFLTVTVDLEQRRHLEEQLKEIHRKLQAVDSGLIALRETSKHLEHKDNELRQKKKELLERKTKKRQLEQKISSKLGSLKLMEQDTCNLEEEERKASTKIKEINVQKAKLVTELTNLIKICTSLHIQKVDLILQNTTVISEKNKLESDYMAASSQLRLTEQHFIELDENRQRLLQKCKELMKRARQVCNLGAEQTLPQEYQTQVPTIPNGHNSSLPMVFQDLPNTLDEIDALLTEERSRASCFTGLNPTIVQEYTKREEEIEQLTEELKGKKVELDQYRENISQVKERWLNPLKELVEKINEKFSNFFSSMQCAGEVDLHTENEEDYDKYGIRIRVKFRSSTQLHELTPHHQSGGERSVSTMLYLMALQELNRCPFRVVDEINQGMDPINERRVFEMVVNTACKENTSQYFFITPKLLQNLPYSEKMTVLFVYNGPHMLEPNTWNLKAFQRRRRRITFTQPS
Sequence of UniProt Q9Y5X3 (Q9Y5X3 whole entry, looked up): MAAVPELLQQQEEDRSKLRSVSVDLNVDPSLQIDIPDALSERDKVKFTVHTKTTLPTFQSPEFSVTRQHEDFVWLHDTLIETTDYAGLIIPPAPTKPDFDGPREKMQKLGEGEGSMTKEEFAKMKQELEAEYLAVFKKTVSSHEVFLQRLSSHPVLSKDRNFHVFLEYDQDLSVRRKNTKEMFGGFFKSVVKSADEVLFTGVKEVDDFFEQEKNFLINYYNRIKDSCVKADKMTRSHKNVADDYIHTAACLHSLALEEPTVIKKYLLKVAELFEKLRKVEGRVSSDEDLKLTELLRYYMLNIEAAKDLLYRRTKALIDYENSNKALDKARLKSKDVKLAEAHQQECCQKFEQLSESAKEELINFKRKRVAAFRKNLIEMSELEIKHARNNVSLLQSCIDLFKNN

Compound in this experiment: CS(=O)(=O)c1ccc(-c2cnc(N)c(C(=O)Nc3ccccc3)n2)cc1
In words: log2 fold change, soluble protein after heating vs DMSO (PISA); higher = thermal stabilisation; K562 cells, 10 uM, 30 min; active = over 0.2 and 3.5 SD of the protein, either way, in both replicates (recomputed). Put shortly:
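Aliquots of K562 cells (2×10^6 cells/mL) treated with 10 μM compound for 30 min were heated for 3 min over 48°C-58°C. After pooling and extraction in PBS with 0.5% NP-40 at 4°C, soluble protein from a 21,000xg, 90 min spin was quantified by TMTpro 16plex LC-MS/MS with channel sums equalised. Thermal stability is expressed against control samples, from duplicates, as a log2 fold change.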
STAT5B (UniProt P51692): the log2 fold change was 0.119.
The result for STAT3 (UniProt P40763) reads 0.059.
With STAM2 (UniProt O75886), the log2 fold change was 0.114.
The result for TIAL1 isoform 2 (UniProt Q01085) reads 0.008; that for SLC38A9 (UniProt Q8NBW4), 0.165; that for STAT5A (UniProt P42229), 0.02.
Turning to SNX5 (UniProt Q9Y5X3), the log2 fold change is -0.075.
In the case of SMARCE1 (UniProt Q969G3), the log2 fold change was -0.088.
The result for SRSF3 (UniProt P84103) reads -0.081; that for SMC5 (UniProt Q8IY18), 0.03; that for SNX1 (UniProt Q13596), -0.134.
As for TARBP1 (UniProt Q13395), the log2 fold change is 0.076.
STX17 (UniProt P56962): the log2 fold change was 0.197.
SMARCAD1 isoform 2 (UniProt Q9H4L7): the log2 fold change was 0.029.
Turning to TIMM10 (UniProt P62072), the log2 fold change is -0.035.
The figure for SPCS2 (UniProt Q15005) is 0.032; for SMAP2 (UniProt Q8WU79) it is 0.04.
The result for TK1 (UniProt P04183) reads -0.046.
As for TIMM44 (UniProt O43615), the log2 fold change was -0.028.
With TIMM29 (UniProt Q9BSF4), the log2 fold change was 0.044.
Consider SRI (UniProt P30626), for which the log2 fold change is -0.061.
In the case of SORT1 (UniProt Q99523), the log2 fold change was 0.007.
The result for SLC7A6 (UniProt Q92536) reads -0.011.
